Source: PubChem (National Center for Advancing Translational Sciences (NCATS))
CHX counter = counter-screen for Shiga toxin inhibitors: cycloheximide protein synthesis inhibition | cell reporter, cycloheximide protein synthesis inhibition counterscreen | max response, % | 300,000 tested, 12% active | AID 2314; in the data active means max response mostly above about 13%, no sharp cut-off; inactive means mostly below about 14%; further: read at 38.3 µM for the half of the compounds with a filed dose
Pf growth 48h = P. falciparum growth inhibition at 48 hours (one generation). P. falciparum luciferase growth in erythrocytes, 48 h. Potency, µM (series often up to 28.7 µM), most hits filed as inhibitors. 310,000 tested, 5.9% active. AID 504832
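Compounds are pin-transferred into medium, infected erythrocytes (2% hematocrit, 0.1% parasitemia final) are added, and plates sit one parasite generation at 37 C in 5% CO2. Detection reagent is then added and luminescence measured.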
HCV inh = inhibitors of hepatitis C virus infection; Huh7.5.1 HCVcc-Cre infection, luciferase reporter, 44 h; Potency, µM (titrated, usually from 41.8 µM), actives largely listed as inhibitors; 340,000 tested, 3.4% active
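Whole-lifecycle infectious HCVcc-Cre system; cells 1,000/well, compound then virus (~0.5 moi) added 4 h after plating, 44 h culture. Luciferase read 15 sec following 15 min substrate incubation, room temp.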
Shiga inhibitor = blocks Shiga toxin action in Vero cells; Vero cells, Shiga toxin protein synthesis inhibition reporter; inhibition, % at 38.7 µM; 290,000 tested, 9.2% active; in the data active means inhibition mostly above about 28%, no sharp cut-off; inactive means mostly below about 43%
Pf growth 96h = P. falciparum growth inhibition at 96 hours | P. falciparum luciferase reporter growth, 96 h | Potency, µM (series often up to 28.7 µM), actives largely listed as inhibitors | 320,000 tested, 6.9% active | AID 504834
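Infected RBCs, 2% Hct / 0.05% parasitemia final; luciferase-reporter P. falciparum; cpd 96 h, 37 C, 5% CO2; luciferase detection reagent; luminescence.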
AMA1 RON2 block = inhibitors of Plasmodium falciparum AMA1-RON2 interaction; AID 720542; Potency, µM (series often up to 58.2 µM), most hits filed as inhibitors; AlphaScreen AMA1-biotinylated RON2 peptide binding; 360,000 tested, 0.2% active; further: nearly all actives have a fitted effect of over 45% in size
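AMA1 (3D7) with his tag at 25 nM final met compounds first, then biotinylated RON2 peptide at 25 nM; detection used donor plus acceptor beads, 10 µg/mL apiece, read by AlphaScreen after 30 min at room temperature.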
A number is an active result; . = inactive; ? = inconclusive; / = no result given. Shown are actives, neighbours in structure and some others; about 21% of the full set was active somewhere. Unless noted, the call rests on the fitted dose curve; in most records, active means well fitted curve in the direction sought with a large enough effect; inconclusive means small, poorly fitted or top-dose-only effect, or another doubt; inactive means no such curve, though single readings can be large; an effect the other way counts as inactive or inconclusive.

SMILES	CHX counter	Pf growth 48h	HCV inh	Shiga inhibitor	Pf growth 96h	AMA1 RON2 block
COC(=O)[C@]1(C)N[C@H](c2ccc(SC3CCCCC3)c(OC)c2)[C@@H]2C(=O)N(C)C(=O)[C@@H]21	/	?	.	/	?	.
CCOC(=O)c1c(NC(=O)COC(=O)c2ccccc2NC)sc(C(=O)N(C)C)c1C	.	?	13µM	.	5.2µM	.
Cc1ccc(/C=N/NC(=O)Nc2ccccc2)o1	54	.	.	100	?	.
CC(=O)c1cccc(NC(=O)CCCSc2ccccc2)c1	.	.	.	20	.	.
Cc1ccc(NCc2nnc(SCC(N)=O)n2CC2CCCO2)c(C)c1 (centres undefined)	.	.	.	.	13µM	.
CCN1C(=O)c2ccc(C(=O)Nc3c(C)cc(C)cc3C)cc2C1=O	.	.	.	.	?	.
O=C(Nc1ccc(S(=O)(=O)C(F)F)cc1)c1ccc2c(=O)n3c(nc2c1)CCC3	/	?	?	/	?	.
CC1CC=CC2C1C(=O)N(Cc1ccccc1)C2c1ccc(F)c(/C=C/c2ccccc2)c1 (centres undefined)	.	/	/	.	/	/
CC(NC(=O)c1cccs1)C(c1cccs1)N1CCOCC1 (centres undefined)	.	.	.	.	2.6µM	.
C[C@@H]1C(=O)O[C@H](C)[C@H]1C[C@@H](O)[C@](C)(O)C1CC[C@@]2(O)C3=CC(=O)[C@@H]4C[C@@H](O)[C@@H](O)C[C@]4(C)C3CC[C@]12C (some centres undefined)	/	/	.	/	/	.
CCO[C@H]1OC(C(=O)O)=C[C@@H](c2ccc3c(c2)OCO3)[C@@H]1CCCO	.	.	2.5µM	.	.	.
CCCc1nn(C)c2c(=O)[nH]c(-c3cc(S(=O)(=O)Nc4ccc(NC(C)=O)cc4)ccc3OCC)nc12	.	9.28µM	?	.	11.7µM	.
